Assay outcomes deposited in PubChem by National Center for Advancing Translational Sciences (NCATS).
VACV mCherry inh – vaccinia inhibition (mCherry reporter). Potency, µM (series often up to 36.5 µM), actives largely listed as inhibitors. Vaccinia virus mCherry reporter infection, fluorescence. 0.63% of 310,000 active. AID 720579; calls by dose curve; tested in A549 cells; also: nearly all actives have a fitted effect of over 35% in size
Vaccinia Venus – inhibitors of vaccinia virus (Venus reporter); Vaccinia virus Venus reporter expression, fluorescence; AID 720580; Potency, µM (highest dose often 36.5 µM), hits mostly inhibitors; 0.46% of 330,000 active; calls by dose curve; tested in A549 cells; also: nearly all actives have a fitted effect of over 30% in size
Lassa entry inh – inhibitors of Lassa virus binding or cell entry | Lassa virus pseudotype entry inhibition, cell reporter | Potency, µM (top dose mostly 37.9 µM), hits mostly inhibitors | 1.2% of 300,000 active | AID 540256; calls by dose curve; tested in HEK293 cells; also: nearly all actives have a fitted effect of over 50% in size
FMDV inh – blocks foot and mouth disease virus. FMDV antiviral cell-based qHTS. Potency, µM (top dose mostly 57.9 µM), most hits filed as inhibitors. 1.2% of 410,000 active; calls by dose curve; tested in HEK293T cells; also: read-out not given here; nearly all actives have a fitted effect of over 45% in size
Marburg entry inh – blocks Marburg virus binding to or entry into cells | 1.8% of 300,000 active | Potency, µM (doses to about 37.8 µM), most hits filed as inhibitors | Marburg virus pseudotyped entry inhibition, cell reporter | AID 540276; calls by dose curve; tested in HEK293 cells
Of the large screens only hits and unclear results are named; the others gave an inactive call; ! = repeats disagree. Sampled rows, rich in hits. Any-hit rate of the full collection: about 3.2%.

Fc1cccc(Nc2nc(-c3ccncc3)nc3ccccc23)c1	FMDV inh 25µM, Marburg entry inh inconclusive (no result: VACV mCherry inh, Vaccinia Venus)
NN(CCO)C(=S)Nc1ccc(Cl)cc1	VACV mCherry inh 10µM, Vaccinia Venus inconclusive
COc1ccc(CC(=O)OCC(=O)NCc2ccc3c(c2)OCO3)cc1OC	none
COc1ccc(CN2CCN(Cc3ccccc3F)CC2)c(OC)c1	Marburg entry inh inconclusive
CCOc1ccc(C(=O)CCC(=O)N2CCN(c3ccccc3O)CC2)cc1	Lassa entry inh inconclusive, FMDV inh 35µM, Marburg entry inh inconclusive
CCn1ncc(Br)c1C(=O)Nc1ccc(C(C)C)cc1	Marburg entry inh 13µM
COc1ccc2cc3[n+](cc2c1OC)CCc1cc2c(cc1-3)OCO2	Vaccinia Venus inconclusive, Lassa entry inh inconclusive, FMDV inh inconclusive, Marburg entry inh inconclusive
Cc1ccc(N2C(=O)CSC23C(=O)N(CC(=O)NCc2ccccc2)c2ccccc23)cc1C (stereo not given)	none (no result: Marburg entry inh)
COc1ccc(/C=N/NC(N)=S)cc1	VACV mCherry inh 6.3µM, Vaccinia Venus 5.6µM
Nc1c(C(=O)Nc2ccccc2Br)sc2nc(-c3cccs3)ccc12	VACV mCherry inh inconclusive, Vaccinia Venus inconclusive, Lassa entry inh inconclusive, FMDV inh inconclusive
CCC(C(=O)Nc1cc(C(F)(F)F)ccc1Cl)n1nc(C)c2sc3ccccc3c2c1=O (stereo not given)	none
CC(=O)N1CCC[C@H]1C(=O)NCC1Cc2cc(C)cc(-c3ccc(Cl)cc3)c2O1 (stereo not given in full)	none (no result: Lassa entry inh, Marburg entry inh)
O=C(CCl)NCc1cc(-c2ccc(Cl)cc2)no1	VACV mCherry inh 10µM, Vaccinia Venus inconclusive, Lassa entry inh inconclusive, FMDV inh inconclusive, Marburg entry inh inconclusive
CCc1ccccc1NC(=O)CN(C)C(=O)Cn1ncc(Cl)c(Cl)c1=O	VACV mCherry inh inconclusive, Vaccinia Venus inconclusive, Lassa entry inh inconclusive, FMDV inh 35.5µM, Marburg entry inh inconclusive
Cc1cc(C)nc(Nc2nc3ccccc3s2)n1	none
Cc1ccc(-c2cc(-c3ccccc3)nc(N/N=C/c3cccnc3)n2)cc1	VACV mCherry inh inconclusive, Marburg entry inh inconclusive
COc1cccc(-c2cc(C(=O)NCc3ccccc3)[nH]n2)c1	Lassa entry inh 7.9µM (no result: Marburg entry inh)
Cc1c(N=C2N=C(NC(=O)c3ccc(F)cc3)c3ccccc32)c(=O)n(-c2ccccc2)n1C	FMDV inh 28µM, Marburg entry inh inconclusive
Cc1ccccc1NS(=O)(=O)c1ccc(S(=O)(=O)N2CCCC2)cc1	FMDV inh inconclusive (no result: Lassa entry inh, Marburg entry inh)
Cc1cccc(Nc2nc(N)c([N+](=O)[O-])c(N3CCN(C)CC3)n2)c1	VACV mCherry inh inconclusive, Vaccinia Venus inconclusive, Marburg entry inh inconclusive
CCCc1c(C(=O)Nc2ccc(F)cc2F)cnn1-c1ccccc1	none (no result: VACV mCherry inh, Vaccinia Venus, Lassa entry inh)
CCC(C)N1C(=O)/C(=C\c2cnc(N(C)C)nc2)C(=O)NC1=S (stereo not given)	FMDV inh 22.4µM, Marburg entry inh inconclusive
CCc1nc2ccccc2c(C(=O)OCC(=O)Nc2cccc(S(=O)(=O)N3CCOCC3)c2)c1C	Lassa entry inh inconclusive, FMDV inh 20µM, Marburg entry inh 4.6µM (no result: VACV mCherry inh, Vaccinia Venus)
Cc1ccc(S(=O)(=O)C(NC(=O)c2ccccc2)=C(Cl)Cl)cc1	VACV mCherry inh inconclusive, Vaccinia Venus inconclusive, Lassa entry inh inconclusive, FMDV inh 12.6µM, Marburg entry inh inconclusive
CC(C)Oc1ccc(/C=N/NC(N)=S)cc1	VACV mCherry inh 1.1µM, Vaccinia Venus 1.6µM, Lassa entry inh inconclusive, Marburg entry inh inconclusive
COC(=O)C1=C(c2ccc(-c3ccccc3)c(F)c2)C[C@@H]2CC[C@H]1N2C(=O)N1CCC(C)CC1	Vaccinia Venus inconclusive (no result: Lassa entry inh, Marburg entry inh)
COc1cccc(CNc2nc3cc(-c4ccc(C)cc4)sc3c(=O)n2C)c1OC	none (no result: Lassa entry inh, Marburg entry inh)
CCn1c([N+](=O)[O-])nc2c1c(=O)[nH]c(=O)n2C	Lassa entry inh 18µM, FMDV inh inconclusive, Marburg entry inh inconclusive (no result: VACV mCherry inh, Vaccinia Venus)
COc1cc(/C=C2\C(=O)NC(=O)N(c3ccccc3)C2=O)cc(OC)c1O	none (no result: VACV mCherry inh, Vaccinia Venus)
COc1cc(/C=C2\C(=O)ON=C2c2ccccc2)cc(Br)c1O	FMDV inh 10µM
Cn1nc(C(=O)OCC(=O)Nc2sccc2C(N)=O)c2ccccc2c1=O	FMDV inh inconclusive
CCN1CC(CN(C)Cc2cn(-c3ccc(C)cc3)nc2-c2cccc(C)c2)CC1=O (stereo not given)	Lassa entry inh inconclusive, Marburg entry inh 11.2µM
O=C(Nc1ccc(CN2CCOCC2)cc1)c1ccc(-c2cc(Cl)ccc2Cl)o1	VACV mCherry inh inconclusive, Vaccinia Venus inconclusive, FMDV inh 28µM, Marburg entry inh inconclusive
CC1=NN(Cc2ccccc2)C(=O)C1C(c1ccccc1)C(C#N)C#N (stereo not given)	Marburg entry inh inconclusive (no result: VACV mCherry inh, Vaccinia Venus)
Cc1c(C(=O)N2CCN(Cc3ccc4c(c3)OCO4)CC2)sc2ncnc(N3CCN(c4ccccc4)CC3)c12	FMDV inh 2.51µM (no result: VACV mCherry inh, Vaccinia Venus, Lassa entry inh, Marburg entry inh)
COc1ccc(OC)c(C(C[N+](=O)[O-])c2c(C)cc3ccccn23)c1 (stereo not given)	Lassa entry inh inconclusive, FMDV inh 22µM, Marburg entry inh inconclusive
C=CCCCCCCCCC(=O)Nc1ncccn1	none (no result: Lassa entry inh, Marburg entry inh)
C=C1C(=O)O[C@@H]2C[C@@H](C)[C@@H]3C4OC4C(=O)[C@@]3(C)[C@@H](O)[C@H]12 (stereo not given in full)	VACV mCherry inh inconclusive, Vaccinia Venus 14µM, FMDV inh inconclusive (no result: Lassa entry inh, Marburg entry inh)
Cc1nc(-c2cccc(NC(=O)COc3ccc(Cl)cc3)c2)cs1	Lassa entry inh inconclusive, FMDV inh inconclusive, Marburg entry inh 12.6µM
O=C(NCc1ccccc1)C1(C(F)(F)F)CC(CCCO)CCCO1 (stereo not given)	none (no result: Lassa entry inh, Marburg entry inh)
Cc1ccccc1CN(CC(=O)Nc1cccc([N+](=O)[O-])c1)S(=O)(=O)c1ccc(Cl)cc1	VACV mCherry inh inconclusive, Vaccinia Venus inconclusive, Lassa entry inh inconclusive, FMDV inh 39.8µM, Marburg entry inh inconclusive
O=C(c1ccc(F)c(F)c1)N1CCOc2ccc(CN3CCN(Cc4ccccn4)CC3)cc2C1	none (no result: Lassa entry inh, Marburg entry inh)
Cc1ccc(-n2sc3ccccc3c2=O)cc1	Lassa entry inh inconclusive, Marburg entry inh 3.16µM
Cc1cccc(-c2nc3cc(NC(=O)COc4ccccc4F)ccc3o2)c1	none
CN1CCN(Cc2ccccc2Sc2ccccc2)CC1	Lassa entry inh inconclusive, Marburg entry inh inconclusive
CCOC(=O)[C@]12Cc3ccc(C)cc3[C@H]1N(C1CCCCC1)C(=O)c1cc(OC)ccc12	VACV mCherry inh inconclusive, Vaccinia Venus inconclusive, FMDV inh 28µM (no result: Lassa entry inh, Marburg entry inh)
Cc1ccc(/C=C/C(O)=C2/C(=O)N(C)C3(C)CC2c2ccccc2O3)cc1 (stereo not given)	VACV mCherry inh inconclusive, Vaccinia Venus inconclusive, FMDV inh 14µM, Marburg entry inh inconclusive
Nc1c(C(=O)Nc2ccc(OC(F)(F)F)cc2)sc2nc3c(cc12)N1CCC3CC1	VACV mCherry inh inconclusive, Vaccinia Venus inconclusive, FMDV inh 25.1µM
COc1ccccc1N1CCN(CCS(=O)(=O)c2cc(Cl)ccc2Cl)CC1	VACV mCherry inh 8.91µM, Vaccinia Venus inconclusive (no result: Lassa entry inh, Marburg entry inh)
Cc1c(Cc2ccc3c(c2)OCO3)sc(NC(=O)C2CC2)c1C(N)=O	VACV mCherry inh inconclusive, Vaccinia Venus inconclusive, Lassa entry inh 8.9µM, FMDV inh inconclusive
CC(=NNC(=S)N1CC2CCC(CC2)C1)c1ccccn1	VACV mCherry inh inconclusive, Vaccinia Venus inconclusive (no result: Lassa entry inh, Marburg entry inh)
COc1ccc(-n2cccc2/C=C2/NC(=O)N(c3cccc(Cl)c3)C2=O)cc1	none
CCCOC(=O)c1ccc(Oc2c(-c3ccc(OC)cc3O)n[nH]c2C)cc1	Vaccinia Venus inconclusive, Lassa entry inh 11µM
